The supplement of paper PMC11732987, “Enantioselective OTUD7B fragment discovery through chemoproteomics screening and high-throughput optimisation” (Communications Chemistry, 2025)

What was measured:
Test in all cases: log2 ratio of Biotin-Ahx-Ub-VS probe labelling (fragment/DMSO); higher = less target engagement (more negative = stronger competition), active = hit call of the paper (q ≤ 0.05, log2 ratio ≤ -1)
Conditions in all cases: compound concentration: 200 uM; treatment time: 3 h
USP42 = target: T1, USP42 (UniProt Q9H9J4)
T1 sequence (whole entry): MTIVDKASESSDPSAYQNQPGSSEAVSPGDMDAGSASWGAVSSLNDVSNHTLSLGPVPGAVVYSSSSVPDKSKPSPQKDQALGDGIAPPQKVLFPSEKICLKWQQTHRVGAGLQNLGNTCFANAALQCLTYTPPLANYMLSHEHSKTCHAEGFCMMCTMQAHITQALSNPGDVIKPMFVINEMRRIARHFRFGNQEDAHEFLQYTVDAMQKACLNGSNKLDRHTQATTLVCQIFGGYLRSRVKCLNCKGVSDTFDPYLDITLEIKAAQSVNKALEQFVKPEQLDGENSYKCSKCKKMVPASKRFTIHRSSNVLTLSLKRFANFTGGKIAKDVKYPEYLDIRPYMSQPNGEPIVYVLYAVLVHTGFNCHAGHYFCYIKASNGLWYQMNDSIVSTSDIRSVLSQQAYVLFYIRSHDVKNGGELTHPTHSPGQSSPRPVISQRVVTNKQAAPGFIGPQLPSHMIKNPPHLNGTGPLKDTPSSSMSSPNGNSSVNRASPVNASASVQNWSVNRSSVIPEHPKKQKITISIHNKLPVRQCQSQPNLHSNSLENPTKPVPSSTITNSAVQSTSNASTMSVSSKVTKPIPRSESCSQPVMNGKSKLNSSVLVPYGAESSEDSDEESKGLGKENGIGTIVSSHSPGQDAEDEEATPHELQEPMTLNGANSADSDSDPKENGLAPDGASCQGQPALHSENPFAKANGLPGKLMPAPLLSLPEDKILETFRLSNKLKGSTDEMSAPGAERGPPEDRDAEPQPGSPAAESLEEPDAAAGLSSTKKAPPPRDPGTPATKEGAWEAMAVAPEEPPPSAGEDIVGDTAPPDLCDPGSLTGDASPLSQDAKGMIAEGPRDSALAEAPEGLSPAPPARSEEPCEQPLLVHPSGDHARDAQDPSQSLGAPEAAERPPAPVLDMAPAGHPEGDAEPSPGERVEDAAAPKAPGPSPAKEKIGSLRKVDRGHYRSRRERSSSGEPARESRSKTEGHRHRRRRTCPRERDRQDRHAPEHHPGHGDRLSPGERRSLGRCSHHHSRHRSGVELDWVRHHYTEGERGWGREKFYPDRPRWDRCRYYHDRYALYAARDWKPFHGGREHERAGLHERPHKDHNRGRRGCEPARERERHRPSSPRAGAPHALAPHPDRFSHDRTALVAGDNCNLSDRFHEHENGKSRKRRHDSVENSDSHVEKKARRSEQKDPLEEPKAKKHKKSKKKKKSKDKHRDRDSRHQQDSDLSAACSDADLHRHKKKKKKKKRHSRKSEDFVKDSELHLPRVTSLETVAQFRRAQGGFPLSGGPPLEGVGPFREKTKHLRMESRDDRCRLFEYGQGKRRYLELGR
Summary of the method: (§1)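 HEK293T lysate in Tris/CHAPS/IGEPAL buffer with protease inhibitors (495 µg per sample) was given fragment at 200 µM or vehicle for 3 h, in triplicate. It then received Biotin-Ahx-Ub-VS at 0.5 µM final for 1 h. Labelled DUBs were NeutrAvidin-enriched, digested with LysC and trypsin, and run by diaPASEF LC-MS/MS. Values are average log2 fragment/vehicle ratios by unpaired t-test on global-median-normalised Spectronaut quantities of proteins with ≥2 unique peptides.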

USP46 = USP46 (UniProt P62068)
Chain of USP46 (P62068 whole entry): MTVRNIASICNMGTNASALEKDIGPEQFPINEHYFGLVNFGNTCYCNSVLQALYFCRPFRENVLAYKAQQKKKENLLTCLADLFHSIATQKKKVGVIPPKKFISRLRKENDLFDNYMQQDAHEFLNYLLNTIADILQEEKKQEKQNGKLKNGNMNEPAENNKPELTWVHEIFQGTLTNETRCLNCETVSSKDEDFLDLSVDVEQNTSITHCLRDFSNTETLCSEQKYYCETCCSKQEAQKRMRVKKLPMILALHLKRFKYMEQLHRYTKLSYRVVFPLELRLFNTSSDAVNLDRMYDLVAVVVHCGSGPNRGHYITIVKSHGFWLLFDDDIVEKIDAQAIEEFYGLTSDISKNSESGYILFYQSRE
Summary of the method: as §1

USP47 = target: T2, USP47 (UniProt Q96K76)
T2 sequence (whole entry): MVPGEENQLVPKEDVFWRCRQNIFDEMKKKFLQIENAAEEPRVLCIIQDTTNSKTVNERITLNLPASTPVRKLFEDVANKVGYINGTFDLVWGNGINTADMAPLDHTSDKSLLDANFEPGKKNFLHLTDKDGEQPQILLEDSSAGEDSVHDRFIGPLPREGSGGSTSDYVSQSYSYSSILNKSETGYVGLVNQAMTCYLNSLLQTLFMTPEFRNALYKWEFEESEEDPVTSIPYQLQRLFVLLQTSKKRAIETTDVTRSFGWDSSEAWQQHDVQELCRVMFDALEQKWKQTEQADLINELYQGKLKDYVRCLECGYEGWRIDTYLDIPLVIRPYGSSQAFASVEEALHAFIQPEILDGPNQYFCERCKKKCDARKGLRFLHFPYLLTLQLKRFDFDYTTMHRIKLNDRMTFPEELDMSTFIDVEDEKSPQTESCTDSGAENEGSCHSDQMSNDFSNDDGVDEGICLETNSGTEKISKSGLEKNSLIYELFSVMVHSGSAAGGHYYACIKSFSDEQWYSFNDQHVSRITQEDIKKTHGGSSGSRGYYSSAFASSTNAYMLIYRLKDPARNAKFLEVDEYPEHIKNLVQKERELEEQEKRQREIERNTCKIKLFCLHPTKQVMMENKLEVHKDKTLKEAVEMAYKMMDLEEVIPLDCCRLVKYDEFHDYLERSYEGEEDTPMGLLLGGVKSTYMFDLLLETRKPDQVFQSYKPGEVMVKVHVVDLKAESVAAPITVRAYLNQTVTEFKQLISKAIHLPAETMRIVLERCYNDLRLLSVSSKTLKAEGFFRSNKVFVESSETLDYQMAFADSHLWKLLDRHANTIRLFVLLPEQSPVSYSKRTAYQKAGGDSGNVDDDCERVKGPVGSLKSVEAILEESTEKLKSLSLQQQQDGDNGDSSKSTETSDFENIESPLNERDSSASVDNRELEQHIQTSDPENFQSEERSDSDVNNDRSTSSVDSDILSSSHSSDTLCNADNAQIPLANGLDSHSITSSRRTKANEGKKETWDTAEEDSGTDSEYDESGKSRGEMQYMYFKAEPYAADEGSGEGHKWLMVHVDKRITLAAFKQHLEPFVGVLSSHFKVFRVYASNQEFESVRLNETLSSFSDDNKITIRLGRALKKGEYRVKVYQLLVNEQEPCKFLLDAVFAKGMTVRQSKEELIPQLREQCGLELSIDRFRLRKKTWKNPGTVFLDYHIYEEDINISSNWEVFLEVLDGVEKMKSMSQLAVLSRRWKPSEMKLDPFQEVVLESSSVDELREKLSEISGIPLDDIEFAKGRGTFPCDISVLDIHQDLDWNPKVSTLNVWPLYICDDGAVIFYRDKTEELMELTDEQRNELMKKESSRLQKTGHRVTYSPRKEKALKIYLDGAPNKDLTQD
Summary of the method: as §1

USP48 = target: T3, USP48 (UniProt Q86UV5)
T3 sequence (whole entry): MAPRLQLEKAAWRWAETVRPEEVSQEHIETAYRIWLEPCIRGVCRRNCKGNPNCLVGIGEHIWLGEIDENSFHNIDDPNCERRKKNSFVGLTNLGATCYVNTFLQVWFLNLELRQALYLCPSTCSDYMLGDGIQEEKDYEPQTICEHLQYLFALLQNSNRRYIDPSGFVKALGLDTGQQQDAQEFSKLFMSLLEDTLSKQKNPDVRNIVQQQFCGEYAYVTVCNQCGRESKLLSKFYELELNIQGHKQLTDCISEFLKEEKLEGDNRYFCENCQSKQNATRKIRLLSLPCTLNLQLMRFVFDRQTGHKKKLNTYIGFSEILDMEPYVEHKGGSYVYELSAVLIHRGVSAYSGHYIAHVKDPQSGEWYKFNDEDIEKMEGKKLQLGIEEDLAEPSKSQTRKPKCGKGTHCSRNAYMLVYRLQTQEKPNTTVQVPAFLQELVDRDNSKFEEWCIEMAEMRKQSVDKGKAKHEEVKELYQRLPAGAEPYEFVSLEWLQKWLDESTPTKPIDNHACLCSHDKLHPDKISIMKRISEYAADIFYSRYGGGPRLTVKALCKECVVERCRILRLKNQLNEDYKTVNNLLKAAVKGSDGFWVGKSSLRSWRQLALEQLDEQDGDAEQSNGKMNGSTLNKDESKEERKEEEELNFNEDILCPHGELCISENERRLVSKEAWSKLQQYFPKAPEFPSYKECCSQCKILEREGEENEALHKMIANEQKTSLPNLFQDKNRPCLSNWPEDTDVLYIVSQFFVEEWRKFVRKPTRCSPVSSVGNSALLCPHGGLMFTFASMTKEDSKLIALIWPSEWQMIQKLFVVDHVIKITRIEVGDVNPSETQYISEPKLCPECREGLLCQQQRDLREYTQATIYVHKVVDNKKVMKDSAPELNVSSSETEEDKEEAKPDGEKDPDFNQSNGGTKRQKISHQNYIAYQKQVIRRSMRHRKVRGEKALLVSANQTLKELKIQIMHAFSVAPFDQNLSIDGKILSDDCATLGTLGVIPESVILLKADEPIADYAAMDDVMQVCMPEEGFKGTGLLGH
Summary of the method: as §1

USP5 = target: T4, USP5 (UniProt P45974)
T4 sequence (whole entry): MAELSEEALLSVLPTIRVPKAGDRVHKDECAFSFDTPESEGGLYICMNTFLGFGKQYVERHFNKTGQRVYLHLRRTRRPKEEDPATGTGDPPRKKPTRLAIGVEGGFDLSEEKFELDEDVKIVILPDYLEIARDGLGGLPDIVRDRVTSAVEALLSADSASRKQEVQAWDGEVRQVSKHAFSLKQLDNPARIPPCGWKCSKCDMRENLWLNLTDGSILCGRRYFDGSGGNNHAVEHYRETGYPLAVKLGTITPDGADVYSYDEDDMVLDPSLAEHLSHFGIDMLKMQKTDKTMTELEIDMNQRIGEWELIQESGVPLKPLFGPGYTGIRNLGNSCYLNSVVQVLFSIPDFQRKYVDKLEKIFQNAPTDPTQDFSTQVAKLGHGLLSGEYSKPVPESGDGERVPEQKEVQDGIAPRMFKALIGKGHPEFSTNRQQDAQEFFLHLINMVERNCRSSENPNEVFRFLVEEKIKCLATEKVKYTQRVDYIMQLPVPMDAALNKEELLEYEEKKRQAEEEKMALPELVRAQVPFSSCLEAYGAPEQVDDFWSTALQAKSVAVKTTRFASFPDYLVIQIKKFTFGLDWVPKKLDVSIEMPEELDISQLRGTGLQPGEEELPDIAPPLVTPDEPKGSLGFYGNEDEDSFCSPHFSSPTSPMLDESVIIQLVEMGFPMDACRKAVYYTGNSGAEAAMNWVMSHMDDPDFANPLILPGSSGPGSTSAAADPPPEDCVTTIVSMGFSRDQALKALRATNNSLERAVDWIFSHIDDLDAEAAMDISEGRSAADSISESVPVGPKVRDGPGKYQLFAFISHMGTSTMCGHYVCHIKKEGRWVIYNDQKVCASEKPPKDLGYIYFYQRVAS
Summary of the method: as §1

USP54 = USP54 (UniProt Q70EL1)
Chain of USP54 (Q70EL1 whole entry): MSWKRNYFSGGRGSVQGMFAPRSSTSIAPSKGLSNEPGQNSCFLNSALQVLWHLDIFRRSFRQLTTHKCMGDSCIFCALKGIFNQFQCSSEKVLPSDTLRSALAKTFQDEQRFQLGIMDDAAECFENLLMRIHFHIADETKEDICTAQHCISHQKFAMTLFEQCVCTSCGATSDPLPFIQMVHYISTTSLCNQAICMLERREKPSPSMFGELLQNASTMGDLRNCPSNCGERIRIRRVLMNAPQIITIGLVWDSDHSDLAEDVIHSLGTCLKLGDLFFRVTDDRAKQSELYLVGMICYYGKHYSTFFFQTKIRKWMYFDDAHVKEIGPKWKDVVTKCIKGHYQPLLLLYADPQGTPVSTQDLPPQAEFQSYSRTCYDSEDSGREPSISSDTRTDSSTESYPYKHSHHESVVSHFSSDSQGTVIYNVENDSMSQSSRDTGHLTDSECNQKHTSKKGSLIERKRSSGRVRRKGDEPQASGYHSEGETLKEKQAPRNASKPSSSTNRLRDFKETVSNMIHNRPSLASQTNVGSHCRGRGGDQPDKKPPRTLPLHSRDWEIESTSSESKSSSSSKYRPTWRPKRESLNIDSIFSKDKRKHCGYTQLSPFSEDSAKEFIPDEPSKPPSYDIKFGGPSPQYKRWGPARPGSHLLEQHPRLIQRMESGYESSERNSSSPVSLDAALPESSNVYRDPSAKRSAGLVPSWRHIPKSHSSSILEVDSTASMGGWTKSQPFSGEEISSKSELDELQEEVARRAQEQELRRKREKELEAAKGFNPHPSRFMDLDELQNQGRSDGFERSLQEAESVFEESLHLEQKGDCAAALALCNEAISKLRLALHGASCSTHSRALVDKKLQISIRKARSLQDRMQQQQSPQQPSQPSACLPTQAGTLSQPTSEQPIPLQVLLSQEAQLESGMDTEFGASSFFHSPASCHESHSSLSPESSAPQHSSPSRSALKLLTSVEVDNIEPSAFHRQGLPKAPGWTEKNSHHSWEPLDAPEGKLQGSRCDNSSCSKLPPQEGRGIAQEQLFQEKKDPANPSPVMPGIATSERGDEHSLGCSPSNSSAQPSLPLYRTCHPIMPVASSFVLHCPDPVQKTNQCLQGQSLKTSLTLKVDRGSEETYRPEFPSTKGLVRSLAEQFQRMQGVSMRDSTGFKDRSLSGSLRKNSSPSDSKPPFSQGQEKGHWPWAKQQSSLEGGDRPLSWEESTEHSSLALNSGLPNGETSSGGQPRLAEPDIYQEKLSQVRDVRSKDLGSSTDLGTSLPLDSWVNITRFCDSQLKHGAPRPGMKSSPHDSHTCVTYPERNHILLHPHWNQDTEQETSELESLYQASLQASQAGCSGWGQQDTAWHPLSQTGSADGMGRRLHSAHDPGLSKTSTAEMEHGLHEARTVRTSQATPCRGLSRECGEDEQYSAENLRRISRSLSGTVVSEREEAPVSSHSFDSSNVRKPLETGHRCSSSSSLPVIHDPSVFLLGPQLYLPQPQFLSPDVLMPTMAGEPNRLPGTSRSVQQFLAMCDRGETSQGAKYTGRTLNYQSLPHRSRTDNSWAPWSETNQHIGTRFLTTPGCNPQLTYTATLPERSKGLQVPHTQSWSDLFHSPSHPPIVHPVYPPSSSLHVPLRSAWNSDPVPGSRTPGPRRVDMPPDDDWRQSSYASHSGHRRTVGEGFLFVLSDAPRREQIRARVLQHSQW
Summary of the method: as §1

USP7 = USP7 (UniProt Q93009)
Chain of USP7 (Q93009 whole entry, looked up): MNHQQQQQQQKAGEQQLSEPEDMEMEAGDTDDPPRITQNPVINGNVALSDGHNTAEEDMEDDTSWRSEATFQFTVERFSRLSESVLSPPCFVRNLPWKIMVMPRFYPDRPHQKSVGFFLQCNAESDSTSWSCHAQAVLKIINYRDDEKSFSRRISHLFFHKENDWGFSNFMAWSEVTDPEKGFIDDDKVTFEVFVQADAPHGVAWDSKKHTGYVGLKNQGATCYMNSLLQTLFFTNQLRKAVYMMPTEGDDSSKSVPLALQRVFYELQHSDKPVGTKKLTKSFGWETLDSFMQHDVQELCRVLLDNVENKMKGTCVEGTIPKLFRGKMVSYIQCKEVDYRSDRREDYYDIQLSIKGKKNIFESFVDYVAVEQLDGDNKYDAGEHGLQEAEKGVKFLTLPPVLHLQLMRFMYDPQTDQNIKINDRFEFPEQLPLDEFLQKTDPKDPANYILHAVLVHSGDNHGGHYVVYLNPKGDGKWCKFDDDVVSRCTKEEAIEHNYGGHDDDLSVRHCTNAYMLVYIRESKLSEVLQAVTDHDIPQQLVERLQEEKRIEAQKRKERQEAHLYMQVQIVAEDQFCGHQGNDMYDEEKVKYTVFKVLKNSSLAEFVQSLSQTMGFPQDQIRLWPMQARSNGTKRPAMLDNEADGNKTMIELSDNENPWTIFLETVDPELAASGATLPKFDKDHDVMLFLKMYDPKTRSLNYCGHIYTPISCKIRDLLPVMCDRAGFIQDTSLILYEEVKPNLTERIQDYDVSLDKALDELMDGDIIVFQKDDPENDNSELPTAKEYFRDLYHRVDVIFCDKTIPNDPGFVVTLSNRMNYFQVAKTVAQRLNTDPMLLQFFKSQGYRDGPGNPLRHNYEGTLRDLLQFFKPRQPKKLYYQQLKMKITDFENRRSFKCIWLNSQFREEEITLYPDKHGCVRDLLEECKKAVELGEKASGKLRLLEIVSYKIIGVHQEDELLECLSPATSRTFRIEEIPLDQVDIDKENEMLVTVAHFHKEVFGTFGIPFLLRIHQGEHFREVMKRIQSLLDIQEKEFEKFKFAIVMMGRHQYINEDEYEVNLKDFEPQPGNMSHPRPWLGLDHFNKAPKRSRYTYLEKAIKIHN
Summary of the method: as §1

USP8 = target: T5, USP8 (UniProt P40818)
T5 sequence (whole entry): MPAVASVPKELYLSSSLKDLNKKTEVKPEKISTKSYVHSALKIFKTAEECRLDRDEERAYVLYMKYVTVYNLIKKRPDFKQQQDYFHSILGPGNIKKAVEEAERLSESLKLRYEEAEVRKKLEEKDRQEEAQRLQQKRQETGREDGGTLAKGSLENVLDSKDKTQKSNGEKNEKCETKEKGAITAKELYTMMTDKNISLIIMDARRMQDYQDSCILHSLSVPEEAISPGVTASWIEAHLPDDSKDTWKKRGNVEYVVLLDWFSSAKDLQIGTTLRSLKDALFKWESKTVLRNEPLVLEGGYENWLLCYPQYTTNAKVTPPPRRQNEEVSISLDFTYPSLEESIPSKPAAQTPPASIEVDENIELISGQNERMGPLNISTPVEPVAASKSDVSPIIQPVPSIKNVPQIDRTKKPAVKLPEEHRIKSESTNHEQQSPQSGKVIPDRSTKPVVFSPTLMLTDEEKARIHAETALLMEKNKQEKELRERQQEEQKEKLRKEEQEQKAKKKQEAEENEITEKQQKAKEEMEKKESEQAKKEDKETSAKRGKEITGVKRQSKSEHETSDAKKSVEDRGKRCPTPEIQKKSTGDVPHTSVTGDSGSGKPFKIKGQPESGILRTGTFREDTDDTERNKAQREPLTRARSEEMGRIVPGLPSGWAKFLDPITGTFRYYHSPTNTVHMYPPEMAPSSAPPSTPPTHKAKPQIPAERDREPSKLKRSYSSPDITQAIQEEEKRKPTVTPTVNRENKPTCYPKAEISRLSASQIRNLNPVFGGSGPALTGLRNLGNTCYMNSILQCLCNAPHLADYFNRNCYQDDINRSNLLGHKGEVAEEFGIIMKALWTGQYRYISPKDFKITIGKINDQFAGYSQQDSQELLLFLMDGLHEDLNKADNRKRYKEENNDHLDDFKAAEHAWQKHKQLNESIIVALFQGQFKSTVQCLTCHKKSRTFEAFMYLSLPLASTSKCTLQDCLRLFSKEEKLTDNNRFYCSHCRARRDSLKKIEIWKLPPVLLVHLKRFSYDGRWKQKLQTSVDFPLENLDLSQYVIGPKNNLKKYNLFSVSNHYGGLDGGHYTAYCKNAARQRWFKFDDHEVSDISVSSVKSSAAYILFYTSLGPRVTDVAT
Summary of the method: as §1

Measured: log2 ratio of Biotin-Ahx-Ub-VS probe labelling

O=C(CCl)Nc1cccc(NC(=O)c2ccccc2)c1
inactive: USP42 0.808 | USP46 0.291 | USP47 -0.303 | USP48 -0.0133 | USP5 0.0977 | USP54 -0.543 | USP7 0.0734 | USP8 0.244
